Measured values reported in publication PMC7862700, “An all-to-all approach to the identification of sequence-specific readers for epigenetic DNA modifications on cytosine”.

Legend:
Assay in all cases: DAPPL (digital affinity profiling via proximity ligation, sequencing); 10 mM Tris-HCl pH 7.5, 50 mM NaCl, 1 mM DTT, 4% glycerol, room temperature, 30 min; GST-TFs on glutathione beads, 16-mer random dsDNA library, 0.1% formaldehyde crosslink after washing; high values mean tight binding
Details in all cases: protein: recombinant; tags: N-terminal GST; dsDNA, one strand shown
FLI1 = target: T1, FLI1 (Homo sapiens, UniProt Q01543 1-452)
T1 sequence: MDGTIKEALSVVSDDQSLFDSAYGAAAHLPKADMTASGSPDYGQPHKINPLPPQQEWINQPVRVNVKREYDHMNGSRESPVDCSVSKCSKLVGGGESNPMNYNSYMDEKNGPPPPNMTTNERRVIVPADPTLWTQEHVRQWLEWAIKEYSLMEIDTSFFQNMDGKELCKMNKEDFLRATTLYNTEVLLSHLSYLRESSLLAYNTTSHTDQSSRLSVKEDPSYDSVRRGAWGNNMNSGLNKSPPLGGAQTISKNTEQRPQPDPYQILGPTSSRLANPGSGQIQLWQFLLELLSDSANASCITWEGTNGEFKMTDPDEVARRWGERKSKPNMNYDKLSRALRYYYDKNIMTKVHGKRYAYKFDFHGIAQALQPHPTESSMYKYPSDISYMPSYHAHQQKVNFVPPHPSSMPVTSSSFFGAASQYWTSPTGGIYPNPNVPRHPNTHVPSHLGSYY
Method in brief: (§1)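 Each value of binding signal is a hexamer's read frequency for a factor divided by the same hexamer's frequency in the tag-only sample. Barcoded, bead-captured GST fusions of human transcription factors made in yeast were pooled with that sample and incubated with 200 nmole of a random double-stranded 16-mer DNA library in Tris/NaCl/DTT/glycerol buffer at room temperature for 30 min. Washing, 0.1% formaldehyde crosslinking, proximity ligation, PCR and Illumina NextSeq500 sequencing followed.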

ELK1 = target: T2, ELK1 (Homo sapiens, UniProt P19419 1-428)
T2 sequence: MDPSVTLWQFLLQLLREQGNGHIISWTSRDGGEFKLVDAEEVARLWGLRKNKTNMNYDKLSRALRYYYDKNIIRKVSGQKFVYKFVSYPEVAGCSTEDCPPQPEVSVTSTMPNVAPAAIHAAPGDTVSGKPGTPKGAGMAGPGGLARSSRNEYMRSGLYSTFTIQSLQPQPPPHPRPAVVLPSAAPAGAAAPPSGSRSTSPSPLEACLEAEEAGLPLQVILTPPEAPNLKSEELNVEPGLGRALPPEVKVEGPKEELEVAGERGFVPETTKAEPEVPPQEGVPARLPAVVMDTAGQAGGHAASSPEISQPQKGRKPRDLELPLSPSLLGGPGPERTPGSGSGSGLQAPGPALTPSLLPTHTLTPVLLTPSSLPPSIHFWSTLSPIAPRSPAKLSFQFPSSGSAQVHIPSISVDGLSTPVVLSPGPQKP
Method in brief: as §1

GABPA = target: T3, GABPA (Homo sapiens, UniProt Q06546 1-454)
T3 sequence: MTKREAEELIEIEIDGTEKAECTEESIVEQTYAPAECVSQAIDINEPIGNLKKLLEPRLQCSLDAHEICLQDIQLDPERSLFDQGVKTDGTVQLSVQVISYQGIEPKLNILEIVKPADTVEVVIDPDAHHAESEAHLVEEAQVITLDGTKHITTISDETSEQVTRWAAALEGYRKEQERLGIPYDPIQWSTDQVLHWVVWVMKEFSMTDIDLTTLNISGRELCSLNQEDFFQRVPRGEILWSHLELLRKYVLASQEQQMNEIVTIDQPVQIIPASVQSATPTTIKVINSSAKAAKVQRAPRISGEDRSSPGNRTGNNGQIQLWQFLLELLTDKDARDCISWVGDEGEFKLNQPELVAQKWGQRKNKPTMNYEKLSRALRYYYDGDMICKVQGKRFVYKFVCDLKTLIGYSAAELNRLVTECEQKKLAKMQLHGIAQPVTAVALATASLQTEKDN
Method in brief: as §1

ERG = target: T4, ERG (Homo sapiens, UniProt P11308 1-479)
T4 sequence: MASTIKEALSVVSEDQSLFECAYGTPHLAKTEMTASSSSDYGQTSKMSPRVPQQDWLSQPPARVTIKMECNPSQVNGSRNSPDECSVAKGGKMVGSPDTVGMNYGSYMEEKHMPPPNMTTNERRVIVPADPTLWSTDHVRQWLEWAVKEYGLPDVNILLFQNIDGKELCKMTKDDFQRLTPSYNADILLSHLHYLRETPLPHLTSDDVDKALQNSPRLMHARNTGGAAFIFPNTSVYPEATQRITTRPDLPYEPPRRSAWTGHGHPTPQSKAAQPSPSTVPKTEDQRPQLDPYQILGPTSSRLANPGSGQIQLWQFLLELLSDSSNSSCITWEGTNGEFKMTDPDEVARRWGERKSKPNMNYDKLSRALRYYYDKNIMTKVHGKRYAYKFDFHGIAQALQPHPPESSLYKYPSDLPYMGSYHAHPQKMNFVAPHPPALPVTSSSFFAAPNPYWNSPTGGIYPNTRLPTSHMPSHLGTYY
Method in brief: as §1

ELF1 = ELF1 (Homo sapiens, UniProt P32519 1-619)
Chain of ELF1 (P32519 whole entry): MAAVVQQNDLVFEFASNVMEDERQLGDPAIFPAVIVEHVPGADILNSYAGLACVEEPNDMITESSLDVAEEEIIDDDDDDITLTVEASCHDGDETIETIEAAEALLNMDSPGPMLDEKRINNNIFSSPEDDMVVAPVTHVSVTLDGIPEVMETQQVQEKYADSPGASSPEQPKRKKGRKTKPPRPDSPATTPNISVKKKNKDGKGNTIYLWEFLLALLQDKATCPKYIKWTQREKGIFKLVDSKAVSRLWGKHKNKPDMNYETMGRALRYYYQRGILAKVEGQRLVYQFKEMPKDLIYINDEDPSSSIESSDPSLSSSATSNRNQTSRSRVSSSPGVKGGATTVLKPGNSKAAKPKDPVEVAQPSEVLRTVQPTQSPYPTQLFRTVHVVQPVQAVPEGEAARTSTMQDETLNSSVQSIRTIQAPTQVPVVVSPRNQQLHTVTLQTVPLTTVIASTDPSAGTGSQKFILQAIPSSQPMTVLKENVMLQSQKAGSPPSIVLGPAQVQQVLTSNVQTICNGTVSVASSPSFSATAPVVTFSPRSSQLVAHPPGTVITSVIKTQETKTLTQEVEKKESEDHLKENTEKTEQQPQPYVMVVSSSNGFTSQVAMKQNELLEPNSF
Method in brief: as §1

EHF = target: T5, EHF (Homo sapiens, UniProt Q9NZC4 1-300)
T5 sequence: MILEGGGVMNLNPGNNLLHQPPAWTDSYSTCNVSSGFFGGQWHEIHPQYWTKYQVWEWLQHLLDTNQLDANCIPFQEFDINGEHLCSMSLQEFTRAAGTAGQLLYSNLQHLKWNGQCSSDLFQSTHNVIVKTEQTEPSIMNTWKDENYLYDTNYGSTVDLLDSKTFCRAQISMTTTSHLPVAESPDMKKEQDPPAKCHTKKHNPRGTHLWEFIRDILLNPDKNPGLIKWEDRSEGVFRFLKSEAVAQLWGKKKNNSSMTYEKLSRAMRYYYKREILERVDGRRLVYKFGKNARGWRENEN
Method in brief: as §1

SPI1 = SPI1 (Homo sapiens, UniProt P17947 1-270)
Method in brief: as §1

SPIB = SPIB (Homo sapiens, UniProt Q01892 1-262)
Chain of SPIB (Q01892 whole entry): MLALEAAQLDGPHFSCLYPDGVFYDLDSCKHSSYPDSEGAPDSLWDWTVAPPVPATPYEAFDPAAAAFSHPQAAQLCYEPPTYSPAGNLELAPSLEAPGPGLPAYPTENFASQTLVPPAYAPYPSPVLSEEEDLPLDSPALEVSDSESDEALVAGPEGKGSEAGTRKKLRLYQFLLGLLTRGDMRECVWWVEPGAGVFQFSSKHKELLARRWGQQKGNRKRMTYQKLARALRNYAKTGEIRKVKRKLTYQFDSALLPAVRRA
Method in brief: as §1

ELK3 = target: T6, ELK3 (Homo sapiens, UniProt P41970 1-407)
T6 sequence: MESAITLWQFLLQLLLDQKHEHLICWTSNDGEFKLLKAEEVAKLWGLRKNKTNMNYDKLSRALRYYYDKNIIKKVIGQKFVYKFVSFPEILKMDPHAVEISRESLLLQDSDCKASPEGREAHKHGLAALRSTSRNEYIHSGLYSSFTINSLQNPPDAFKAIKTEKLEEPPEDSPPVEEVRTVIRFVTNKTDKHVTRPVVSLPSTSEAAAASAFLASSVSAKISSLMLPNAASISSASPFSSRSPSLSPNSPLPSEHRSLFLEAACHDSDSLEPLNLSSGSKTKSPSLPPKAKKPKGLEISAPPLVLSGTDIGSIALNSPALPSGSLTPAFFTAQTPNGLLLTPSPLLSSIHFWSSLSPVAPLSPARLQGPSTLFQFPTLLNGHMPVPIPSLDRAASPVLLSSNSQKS
Method in brief: as §1

FEV = target: T7, FEV (Homo sapiens, UniProt Q99581 1-238)
T7 sequence: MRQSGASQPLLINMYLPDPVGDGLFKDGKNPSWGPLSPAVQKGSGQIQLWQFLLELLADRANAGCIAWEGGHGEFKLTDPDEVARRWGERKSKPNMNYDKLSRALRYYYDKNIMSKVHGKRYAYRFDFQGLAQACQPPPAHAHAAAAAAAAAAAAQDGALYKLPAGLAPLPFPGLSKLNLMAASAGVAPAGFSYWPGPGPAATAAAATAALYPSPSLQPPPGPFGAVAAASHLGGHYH
Method in brief: as §1

ETV5 = ETV5 (Homo sapiens, UniProt P41161 1-510)
Chain of ETV5 (P41161 whole entry): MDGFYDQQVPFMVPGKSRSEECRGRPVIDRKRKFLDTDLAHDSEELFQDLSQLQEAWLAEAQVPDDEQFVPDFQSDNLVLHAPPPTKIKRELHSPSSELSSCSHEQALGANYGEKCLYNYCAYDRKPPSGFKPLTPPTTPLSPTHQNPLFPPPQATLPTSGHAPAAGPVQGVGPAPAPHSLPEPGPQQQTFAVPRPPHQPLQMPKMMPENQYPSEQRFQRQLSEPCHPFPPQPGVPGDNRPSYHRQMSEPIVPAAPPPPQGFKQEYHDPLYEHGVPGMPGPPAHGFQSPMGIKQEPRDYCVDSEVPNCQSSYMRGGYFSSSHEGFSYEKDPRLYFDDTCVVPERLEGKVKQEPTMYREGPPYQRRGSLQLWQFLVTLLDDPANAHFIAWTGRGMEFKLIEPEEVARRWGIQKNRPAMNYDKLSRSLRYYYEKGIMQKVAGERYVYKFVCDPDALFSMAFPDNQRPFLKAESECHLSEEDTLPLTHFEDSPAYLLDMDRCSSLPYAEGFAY
Method in brief: as §1

SPIC = target: T8, SPIC (Homo sapiens, UniProt Q8N5J4 1-248)
T8 sequence: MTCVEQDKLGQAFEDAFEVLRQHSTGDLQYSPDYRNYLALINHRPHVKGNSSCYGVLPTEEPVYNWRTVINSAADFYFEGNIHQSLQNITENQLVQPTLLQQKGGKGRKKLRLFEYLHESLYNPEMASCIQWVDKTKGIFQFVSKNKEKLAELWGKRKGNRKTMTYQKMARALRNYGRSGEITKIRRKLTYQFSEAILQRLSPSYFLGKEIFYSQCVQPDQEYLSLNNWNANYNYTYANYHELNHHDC
Method in brief: as §1

ELF4 = ELF4 (Homo sapiens, UniProt Q99607 1-663)
Chain of ELF4 (Q99607 whole entry): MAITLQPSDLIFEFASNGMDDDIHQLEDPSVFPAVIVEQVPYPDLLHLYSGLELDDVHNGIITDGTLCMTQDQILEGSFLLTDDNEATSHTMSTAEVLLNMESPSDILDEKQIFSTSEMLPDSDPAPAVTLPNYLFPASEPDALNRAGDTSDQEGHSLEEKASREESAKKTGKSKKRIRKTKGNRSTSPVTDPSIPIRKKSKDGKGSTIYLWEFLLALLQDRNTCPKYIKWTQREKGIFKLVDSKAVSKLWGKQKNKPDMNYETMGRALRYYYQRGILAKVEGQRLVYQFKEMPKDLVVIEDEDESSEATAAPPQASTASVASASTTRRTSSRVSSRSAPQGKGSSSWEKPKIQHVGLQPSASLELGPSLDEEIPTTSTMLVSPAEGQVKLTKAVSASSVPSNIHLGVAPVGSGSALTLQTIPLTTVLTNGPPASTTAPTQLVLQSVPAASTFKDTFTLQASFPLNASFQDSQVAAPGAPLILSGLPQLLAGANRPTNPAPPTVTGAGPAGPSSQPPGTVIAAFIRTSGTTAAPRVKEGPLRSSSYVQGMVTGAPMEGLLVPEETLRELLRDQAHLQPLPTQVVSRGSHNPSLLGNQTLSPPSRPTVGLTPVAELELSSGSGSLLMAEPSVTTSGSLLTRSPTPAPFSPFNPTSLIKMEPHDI
Method in brief: as §1

ELK4 = target: T9, ELK4 (Homo sapiens, UniProt P28324-2 1-405)
T9 sequence: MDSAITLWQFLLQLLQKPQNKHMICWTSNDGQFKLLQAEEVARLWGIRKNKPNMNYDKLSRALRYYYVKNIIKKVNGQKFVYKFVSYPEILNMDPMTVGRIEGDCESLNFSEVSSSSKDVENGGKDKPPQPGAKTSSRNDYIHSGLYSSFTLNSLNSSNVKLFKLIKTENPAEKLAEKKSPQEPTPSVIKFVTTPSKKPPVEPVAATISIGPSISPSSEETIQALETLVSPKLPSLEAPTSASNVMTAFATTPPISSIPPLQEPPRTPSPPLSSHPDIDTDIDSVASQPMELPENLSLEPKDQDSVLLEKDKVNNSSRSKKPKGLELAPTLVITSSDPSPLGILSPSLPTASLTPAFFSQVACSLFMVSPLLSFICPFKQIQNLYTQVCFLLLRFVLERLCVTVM
Method in brief: as §1

ETV2 = target: T10, ETV2 (Homo sapiens, UniProt O00321 1-342)
T10 sequence: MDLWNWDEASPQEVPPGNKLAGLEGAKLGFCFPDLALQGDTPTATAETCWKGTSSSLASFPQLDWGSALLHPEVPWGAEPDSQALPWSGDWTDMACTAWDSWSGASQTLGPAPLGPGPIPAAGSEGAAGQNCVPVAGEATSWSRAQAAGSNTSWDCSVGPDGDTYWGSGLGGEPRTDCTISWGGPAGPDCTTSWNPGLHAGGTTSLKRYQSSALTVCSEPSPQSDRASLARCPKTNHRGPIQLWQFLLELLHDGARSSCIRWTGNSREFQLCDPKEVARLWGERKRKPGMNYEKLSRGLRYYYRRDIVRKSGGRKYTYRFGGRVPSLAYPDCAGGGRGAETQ
Method in brief: as §1

ELF3 = target: T11, ELF3 (Homo sapiens, UniProt P78545 1-371)
T11 sequence: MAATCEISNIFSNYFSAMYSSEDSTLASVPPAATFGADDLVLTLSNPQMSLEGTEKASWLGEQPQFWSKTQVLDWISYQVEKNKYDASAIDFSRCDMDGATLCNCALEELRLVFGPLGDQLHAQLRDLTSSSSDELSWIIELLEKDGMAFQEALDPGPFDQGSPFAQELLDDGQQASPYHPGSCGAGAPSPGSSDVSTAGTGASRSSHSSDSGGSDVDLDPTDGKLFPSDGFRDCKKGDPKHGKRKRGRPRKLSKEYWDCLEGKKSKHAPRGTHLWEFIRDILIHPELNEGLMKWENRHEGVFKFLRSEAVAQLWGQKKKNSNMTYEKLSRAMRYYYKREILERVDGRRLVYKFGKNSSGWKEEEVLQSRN
Method in brief: as §1

ETV1 = ETV1 (Homo sapiens, UniProt P50549 1-477)
Chain of ETV1 (P50549 whole entry): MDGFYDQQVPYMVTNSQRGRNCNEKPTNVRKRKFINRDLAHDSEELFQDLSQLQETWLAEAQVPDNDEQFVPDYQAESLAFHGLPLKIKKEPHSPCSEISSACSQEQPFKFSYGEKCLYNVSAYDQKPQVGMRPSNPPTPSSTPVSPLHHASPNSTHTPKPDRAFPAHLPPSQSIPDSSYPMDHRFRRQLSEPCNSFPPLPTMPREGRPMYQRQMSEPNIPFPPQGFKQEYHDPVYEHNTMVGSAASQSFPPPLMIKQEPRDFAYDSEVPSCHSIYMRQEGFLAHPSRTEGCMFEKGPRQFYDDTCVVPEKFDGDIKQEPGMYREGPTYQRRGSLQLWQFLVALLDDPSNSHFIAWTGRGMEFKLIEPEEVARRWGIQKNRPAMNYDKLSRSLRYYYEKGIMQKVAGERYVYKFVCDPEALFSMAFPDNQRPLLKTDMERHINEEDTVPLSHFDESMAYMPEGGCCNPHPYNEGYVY
Method in brief: as §1

Sequence	binding signal (FLI1)	binding signal (ELK1)	binding signal (GABPA)	binding signal (ERG)	binding signal (ELF1)	binding signal (EHF)	binding signal (SPI1)	binding signal (SPIB)	binding signal (ELK3)	binding signal (FEV)	binding signal (ETV5)	binding signal (SPIC)	binding signal (ELF4)	binding signal (ELK4)	binding signal (ETV2)	binding signal (ELF3)	binding signal (ETV1)
ACACCT	1.1 fold enrichment (6-mer frequency, TF over GST control)	1.09 fold enrichment (6-mer frequency, TF over GST control)	1.04 fold enrichment (6-mer frequency, TF over GST control)	1.12 fold enrichment (6-mer frequency, TF over GST control)	1.07 fold enrichment (6-mer frequency, TF over GST control)	1.13 fold enrichment (6-mer frequency, TF over GST control)	1.09 fold enrichment (6-mer frequency, TF over GST control)	1.03 fold enrichment (6-mer frequency, TF over GST control)	1.06 fold enrichment (6-mer frequency, TF over GST control)	1.03 fold enrichment (6-mer frequency, TF over GST control)	1.03 fold enrichment (6-mer frequency, TF over GST control)	1.04 fold enrichment (6-mer frequency, TF over GST control)	1.11 fold enrichment (6-mer frequency, TF over GST control)	1.1 fold enrichment (6-mer frequency, TF over GST control)	1.03 fold enrichment (6-mer frequency, TF over GST control)	1.03 fold enrichment (6-mer frequency, TF over GST control)	1.13 fold enrichment (6-mer frequency, TF over GST control)
CCAACA	1.06 fold enrichment (6-mer frequency, TF over GST control)	1.11 fold enrichment (6-mer frequency, TF over GST control)	1.09 fold enrichment (6-mer frequency, TF over GST control)	1 fold enrichment (6-mer frequency, TF over GST control)	1.04 fold enrichment (6-mer frequency, TF over GST control)	1.12 fold enrichment (6-mer frequency, TF over GST control)	1.01 fold enrichment (6-mer frequency, TF over GST control)	1.01 fold enrichment (6-mer frequency, TF over GST control)	1.03 fold enrichment (6-mer frequency, TF over GST control)	1.05 fold enrichment (6-mer frequency, TF over GST control)	1.05 fold enrichment (6-mer frequency, TF over GST control)	1.01 fold enrichment (6-mer frequency, TF over GST control)	1.13 fold enrichment (6-mer frequency, TF over GST control)	1.08 fold enrichment (6-mer frequency, TF over GST control)	1.02 fold enrichment (6-mer frequency, TF over GST control)	1.06 fold enrichment (6-mer frequency, TF over GST control)	1.04 fold enrichment (6-mer frequency, TF over GST control)
